Test results reported in the supplement of paper PMC10981050.
“And” between values parts separate entries of the source, which are not always exact repeats. Equal entries are not always repeated. Structures can show the parent of a compound that is named as a salt.

Key:
Experiment in all cases: cell viability relative to vehicle control; higher = less cytotoxic
Conditions in all cases: 10 µM
[1] = system: K562
How it was run: (§1)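 CRISPR-edited mutant clones and isogenic wild-type clones from four leukaemia lines were screened against Selleck bioactive, kinase and epigenetic probe libraries, with identity-inconsistent compounds excluded. Each compound was acoustically dispensed at a single 10 µM dose into 384-well plates holding 2000 cells in 50 µL medium per well. After 48 h the supernatant was removed and CellTiter-Glo luminescence was read. Viability was expressed as percent of the on-plate vehicle control and analysed in Genedata Screener.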

[2] = system: MARIMO
How it was run: as §1

[3] = system: MOLM14
How it was run: as §1

[4] = system: OCI-AML2
How it was run: as §1

SMILES | cell viability ([1]; SRSF2 genotype: SRSF2 P95H/wt) | cell viability ([1]; SRSF2 genotype: SRSF2 wt/wt) [%] | cell viability ([2]; SRSF2 genotype: SRSF2 P95H/wt) [%] | cell viability ([2]; SRSF2 genotype: SRSF2 wt/wt) [%] | cell viability ([3]; SRSF2 genotype: SRSF2 P95H/wt) [%] | cell viability ([3]; SRSF2 genotype: SRSF2 wt/wt) [%] | cell viability ([4]; SRSF2 genotype: P95H/wt) [%] | cell viability ([4]; SRSF2 genotype: wt/wt) [%]
CCc1cc(C(N)=S)ccn1 [Ethionamide] | 97.4% and 93.4% | 91.2 | 97 | 98.1 | 106 | 100 | 94.3 | 97.7
Nc1c(CC(=O)O)cccc1C(=O)c1ccc(Br)cc1 [Bromfenac Sodium] | 106% and 105% | 97.3 | 105 | 98.3 | 102 | 102 | 107 | 104
Oc1ccc(Cc2nc3c(Cc4ccccc4)nc(-c4ccc(O)cc4)cn3c2O)cc1 [Coelenterazine] | 96.7% and 92.9% | 101 | 94.9 | 93.5 | 86.2 | 97 | 98.8 | 98
NCCc1ccc(O)c(O)c1 [Dopamine hydrochloride (Inotropin)] | 89% and 91.3% | 93.1 | 88.6 | 103 | 80.9 | 100 | 99.9 | 105
NS(=O)(=O)Cc1noc2ccccc12 [Zonisamide] | 90.4% and 88.2% | 89.5 | 85 | 98 | 91.8 | 90.3 | 84.7 | 95.2
C[N+]1(C)[C@@H]2CC[C@H]1C[C@@H](OC(=O)C(O)c1ccccc1)C2 (stereo partly drawn) [Homatropine Methylbromide] | 103% and 100% | 101 | 106 | 114 | 102 | 104 | 92.9 | 105
CC(C)NCC(O)COc1ccc(CCOCC2CC2)cc1 (stereo not drawn) [Betaxolol hydrochloride (Betoptic)] | 97.5% and 96.6% | 94.3 | 103 | 107 | 99.5 | 99.7 | 91.2 | 99.6
CCCc1cc(C)[nH]c(=O)c1CNC(=O)c1cc(-c2ccc(N3CCN(C)CC3)nc2)nc2c1cnn2C(C)C | 15.9% and 4.45% | 20.9 | 85.6 | 47.7 | 55.9 | 78.5 | 0.4 | 0.41
O=C(Nc1c(Cl)cncc1Cl)c1ccc(OC(F)F)c(OCC2CC2)c1 [Roflumilast (Daxas)] | 96.8% and 106% | 105 | 116 | 114 | 105 | 109 | 103 | 96
C=C[C@@H]1C[C@]1(NC(=O)[C@@H]1C[C@@H](Oc2ncc(OC)c3ccc(Cl)cc23)CN1C(=O)[C@@H](NC(=O)OC(C)(C)C)C(C)(C)C)C(=O)NS(=O)(=O)C1CC1 [Asunaprevir] | 88.6% and 75.8% | 78.8 | 103 | 109 | 96.3 | 97.9 | 108 | 110
CC[C@@H]1C(=O)N(C)c2cnc(Nc3ccc(C(=O)NC4CCN(C)CC4)cc3OC)nc2N1C1CCCC1 | 1.43% and 2.65% | 1.81 | 6.52 | 5.37 | 0.17 | 0.13 | 0.53 | 2.92
CCCCC[C@H](O)/C=C/[C@H]1[C@H](O)CC(=O)[C@@H]1C/C=C\CCCC(=O)O [Dinoprostone] | 99% | 99.1 | 91.4 | 79.3 | 59.1 | 62 | 74.5 | 67.5
CCOC(=O)/C=C/c1ccc(O)c(O)c1 [Ethyl caffeate] | 88.5% and 88.6% | 95 | 44.4 | 80.5 | 78.1 | 78.1 | 76.8 | 77.7
COc1cc(S(=O)(=O)O)ccc1O [Sulfogaiacol] | 106% and 109% | 113 | 108 | 112 | 107 | 104 | 117 | 105
Cc1ccc(S(=O)(=O)C=CC#N)cc1 | 1.6% and 0.48% | 0.6 | 0.37 | 0.39 | 0.28 | 0.27 | 0.28 | 0.35
Cc1cc(O)c(-c2ccc([C@@H](C)CN)cc2)c2c1[nH]c(=O)c1sccc12 [OTS514 hydrochloride] | 19.6% and 29.6% | 21.7 | 3.37 | 1.35 | 0.27 | 0.16 | 0.39 | 8.87
COc1ccc(CCO[C@@H]2O[C@H](CO[C@@H]3OC[C@H](O)[C@H](O)[C@H]3O)[C@@H](OC(=O)/C=C/c3ccc(O)c(OC)c3)[C@H](O[C@@H]3O[C@@H](C)[C@@H](O)[C@@H](O)[C@H]3O)[C@H]2O)cc1O [Angoroside C] | 107% and 103% | 111 | 101 | 96.2 | 113 | 106 | 105 | 95.5
COC(=O)CC1CC(c2ccc(O)cc2)=NO1 (stereo not drawn) | 113% and 102% | 104 | 102 | 112 | 77.1 | 102 | 104 | 103
C=C1C[C@@]23CC[C@H]4[C@@](C)(CCC[C@@]4(C)C(=O)O[C@@H]4O[C@H](CO)[C@@H](O)[C@H](O)[C@H]4O)[C@@H]2CC[C@]1(O[C@@H]1O[C@H](CO)[C@@H](O)[C@H](O)[C@H]1O[C@@H]1O[C@H](CO)[C@@H](O)[C@H](O)[C@H]1O)C3 [Stevioside] | 113% and 107% | 113 | 111 | 97.4 | 112 | 112 | 108 | 106
C[C@@H]1O[C@@H](O[C@@H]2[C@@H](O)[C@H](OCCc3ccc(O)c(O)c3)O[C@H](COC(=O)/C=C/c3ccc(O)c(O)c3)[C@H]2O)[C@H](O)[C@H](O)[C@H]1O [Isoacteoside] | 101% and 104% | 91.6 | 99 | 103 | 94.9 | 101 | 100 | 106
O=C(NOCC(O)CO)c1cc(Br)c(F)c(F)c1Nc1ccc(I)cc1F (stereo not drawn) | 81.1% and 89.7% | 83.2 | 41.3 | 37.3 | 50.1 | 36.6 | 40.6 | 45
